For 25 sequences, ETS1 binding intensity and RUNX1 binding intensity results are on record in the supplement of paper PMC10681739.

In experiment [1] the target is T1, ETS1 (UniProt P14921).
T1 sequence: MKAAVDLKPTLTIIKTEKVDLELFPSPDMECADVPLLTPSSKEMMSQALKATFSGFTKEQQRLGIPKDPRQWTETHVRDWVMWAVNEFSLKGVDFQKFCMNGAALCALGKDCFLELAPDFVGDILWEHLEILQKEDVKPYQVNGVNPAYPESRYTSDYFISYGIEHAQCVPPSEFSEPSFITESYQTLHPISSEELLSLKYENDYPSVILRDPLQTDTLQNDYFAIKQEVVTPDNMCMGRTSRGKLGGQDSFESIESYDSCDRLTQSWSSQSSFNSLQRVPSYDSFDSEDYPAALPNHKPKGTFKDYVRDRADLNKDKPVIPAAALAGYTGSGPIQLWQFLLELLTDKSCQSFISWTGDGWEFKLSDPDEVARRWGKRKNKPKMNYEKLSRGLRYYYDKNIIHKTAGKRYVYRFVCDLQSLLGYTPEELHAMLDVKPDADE
As to the kind of experiment: ETS1 binding intensity (PBM fluorescence), ETS1 alone (arbitrary fluorescence units); higher = stronger binding. To be noted: ETS1 concentration 1 nM; RUNX1 concentration 0 nM.

In experiment [2] the target is RUNX1 (UniProt Q01196). Put plainly: RUNX1 binding intensity (PBM fluorescence), RUNX1 alone (arbitrary fluorescence units); higher = stronger binding. To be noted: RUNX1 concentration 2 nM; ETS1 concentration 0 nM. As to the method: (§1)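 Cooperative gcPBM on 36-bp genomic probes with neighbouring ETS1 and RUNX1 sites. Recombinant human RUNX1 (2 nM) was incubated alone or with ETS1 (25 nM) and detected with anti-RUNX1 antibody plus Alexa488 secondary. Values are medians over 4 replicate spots; the RUNX1+ETS1 data were normalised to the RUNX1-only data. The probes sit in constant array flanks that are not printed.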

For experiment [3], the target named is T1, ETS1. Put plainly: ETS1 binding intensity (PBM fluorescence) in presence of RUNX1, normalised to ETS1-only experiment (arbitrary fluorescence units); higher = stronger binding. To be noted: ETS1 concentration 1 nM; RUNX1 concentration 25 nM.
For experiment [4], the target named is RUNX1 (UniProt Q01196). As to the kind of experiment: RUNX1 binding intensity (PBM fluorescence) in presence of ETS1, normalised to RUNX1-only experiment (arbitrary fluorescence units); higher = stronger binding. The conditions noted are these: RUNX1 concentration 2 nM; ETS1 concentration 25 nM. As to the method:
as §1
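Throughout, for RUNX1 binding intensity (PBM fluorescence) in presence of ETS1, normalised to RUNX1-only experiment: Full-length recombinant human ETS1 or RUNX1 bound to double-stranded 36-bp genomic probes on microarrays, detected by protein-specific primary antibody and Alexa488 secondary, spot fluorescence as median of four replicate spots.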
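Throughout, for RUNX1 binding intensity (PBM fluorescence), RUNX1 alone: Full-length recombinant human RUNX1 bound to double-stranded 36-bp genomic probes on a high-density microarray, scored as Alexa488 fluorescence per spot via anti-RUNX1 antibody, median of four replicate spots.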

Chain of RUNX1 (Q01196 whole entry): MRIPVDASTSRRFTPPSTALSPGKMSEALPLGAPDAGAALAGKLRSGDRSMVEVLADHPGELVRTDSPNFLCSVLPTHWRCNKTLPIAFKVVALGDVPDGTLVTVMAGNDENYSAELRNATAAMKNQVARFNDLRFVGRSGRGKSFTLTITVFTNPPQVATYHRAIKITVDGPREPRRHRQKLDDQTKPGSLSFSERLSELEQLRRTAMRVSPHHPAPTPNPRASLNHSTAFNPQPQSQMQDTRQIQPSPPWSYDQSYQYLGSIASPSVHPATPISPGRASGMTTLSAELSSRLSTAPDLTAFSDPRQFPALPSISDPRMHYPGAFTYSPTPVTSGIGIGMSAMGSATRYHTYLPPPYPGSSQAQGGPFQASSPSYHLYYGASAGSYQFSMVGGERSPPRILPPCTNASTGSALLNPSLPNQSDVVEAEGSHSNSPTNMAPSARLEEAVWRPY

Take TTGGCTTTGTGTTTCCGCGGTGTTGGTAGAGTCTCG: the ETS1 binding intensity amounted to 418 in the experiment with ETS1 [1] and 482 with ETS1 [3]. Besides, the results for the RUNX1 binding intensity with RUNX1 [2] and with RUNX1 [4] were 875 and 980, respectively.
Turning to CCCCTATATCACAGGATGCCGCAAACTAGTAACAGG, the ETS1 binding intensity was found to be 1610 with ETS1 [1] and 2210 with ETS1 [3]. In addition, the RUNX1 binding intensity with RUNX1 [4] came to 993.
In the case of CTTAAATGGGAAATGTAGGTGTGGTTAAGTCACAAA, the results for the ETS1 binding intensity with ETS1 [1] and in the experiment with ETS1 [3] were 558 and 556, respectively. The RUNX1 binding intensity was 859 with RUNX1 [2] and 915 in the experiment with RUNX1 [4].
The matching figures for CCAAGCACTTCCTGCTGTTAGCTTTGTGGGCTGAGT: 826, 1020, 860 and 1600.
For the sequence CAACGGCGTAGCCGGAAGTCAGTGGTTTTCGCCCCA, the ETS1 binding intensity with ETS1 [1] stood at 12100; with ETS1 [3], 18200. In addition, the RUNX1 binding intensity with RUNX1 [2] was determined as 721; in the experiment with RUNX1 [4], 1650.
The matching figures for TGCTTAGCAGGAAGTTAGTCTGCCTGTGGTAGCTCC: 2770, 3470, 734 and 1020.
Take TCTGGATTTCCTGTGGGGCTCTCCCACAAGCAGTAC: the ETS1 binding intensity with ETS1 [1] was determined as 518; with ETS1 [3] it was 506. Further, the RUNX1 binding intensity with RUNX1 [4] came to 1390.
As for CCCTACCTCTCCTTCCTGCCACAAGGGAAAGTCACT, the ETS1 binding intensity with ETS1 [1] worked out at 508; in the experiment with ETS1 [3], 481. Besides, the RUNX1 binding intensity is 1390 with RUNX1 [2] and 2550 with RUNX1 [4].
AGTGTCCGCCGCTTCCTGGTTGCGGGTCAGCGCCCA: the ETS1 binding intensity in the experiment with ETS1 [1] stood at 629; in the experiment with ETS1 [3], 704. Further, the RUNX1 binding intensity with RUNX1 [4] is 2690.
In the case of CAGGCTGCTTCCGGCGCGCGGCAGAGCGGTCAGAGC, the ETS1 binding intensity in the experiment with ETS1 [1] is 990; in the experiment with ETS1 [3], 1160. Besides, the figures for the RUNX1 binding intensity in the experiment with RUNX1 [2] and with RUNX1 [4] were 714 and 1700, respectively.
With TTTGTGCCCCAACTTCCTCTGTGGCTTTTGGGTGGG, the ETS1 binding intensity with ETS1 [1] came to 650; with ETS1 [3], 969. Also, the RUNX1 binding intensity in the experiment with RUNX1 [2] was determined as 898; with RUNX1 [4], 1480.
The matching figures for CGAAGCCGGAAATGCTGAGTGTGCGGGGCCGAACGT: 4230, 4980, 694 and 1220.
The matching figures for GAGGAGATTTCCGGCCCCCATCCCCGCAGCGACCTT: 1690, 1990, 762 and 1820.
The matching figures for TCAAGAAAACAGGAAACTCTCAAAACCAAGTTCTGA: 1430, 1830, 773 and 931.
For the sequence GCAGCTCTGGCAGGATGCGGTTAAATATGTATCCAC, the ETS1 binding intensity with ETS1 [1] was determined as 2010; with ETS1 [3], 12700. In addition, the figures for the RUNX1 binding intensity with RUNX1 [2] and with RUNX1 [4] were 1920 and 7800, respectively.
As for CGCCGGCTCCCGGATGTTGTGGGGATCAGCGCCCGC, the ETS1 binding intensity with ETS1 [1] worked out at 3270; in the experiment with ETS1 [3], 3760. For the same sequence, the RUNX1 binding intensity with RUNX1 [4] is 1260.
Take CTTTGCTGCCGCCTTCCTGTGCGGGGCCGTGGCGGC: the ETS1 binding intensity with ETS1 [1] was 493; in the experiment with ETS1 [3], 389. Further, the values for the RUNX1 binding intensity in the experiment with RUNX1 [2] and in the experiment with RUNX1 [4] were 720 and 1020, respectively.
Take GACCAGGAAACGGGGCGTGGCGGCCGCCGTGGTTAC: the ETS1 binding intensity with ETS1 [1] amounted to 449; in the experiment with ETS1 [3] it was 485. The RUNX1 binding intensity with RUNX1 [4] came out at 857.
As for CTTCATCAACCCATCCTGTCTTGTGGTTAAGTCAAG, the ETS1 binding intensity was determined as 392 with ETS1 [1] and 1700 in the experiment with ETS1 [3]. In addition, the RUNX1 binding intensity with RUNX1 [4] is 6360.
Take GAAGAGAAAGGAAACGGCTCGCGGTTTCTGGGGTTC: the ETS1 binding intensity in the experiment with ETS1 [1] was determined as 822; with ETS1 [3], 3150. Also, the values for the RUNX1 binding intensity with RUNX1 [2] and in the experiment with RUNX1 [4] were 738 and 1280, respectively.
Regarding GGCCCCTGCTTCCGGGTGTGACGCGAACCGCGGGCA, the values for the ETS1 binding intensity in the experiment with ETS1 [1] and in the experiment with ETS1 [3] were 616 and 1050, respectively. Moreover, the RUNX1 binding intensity with RUNX1 [4] stood at 1400.
The matching figures for GGGCTATTGTTTCCTCCCCCATGTGACCACAGCCTC: 418, 776 and 1290.
The matching figures for TGTGTAACTTCCTGGCTTTGGTGGTTTCCCCCTCCT: 1150, 1390 and 2180.
On to TGGGGAGGCAGGAAACGGGCCTTGTGGTTGGGGGGT, for which the ETS1 binding intensity with ETS1 [1] was determined as 4210; in the experiment with ETS1 [3] it was 16900. Also, the RUNX1 binding intensity with RUNX1 [4] is 1020.
For the sequence GGCTTCCGCCGCCACCACTGCCCCTCAACCGCCACG, the results for the ETS1 binding intensity with ETS1 [1] and with ETS1 [3] were 518 and 601, respectively. The RUNX1 binding intensity with RUNX1 [4] came out at 2040.
